Data reported in the supplement of paper PMC10849652.
Of roughly 7,900 targets only a part is listed; those with a hit were picked by preference. About 0.6% of all pairs of compound and target were hits. Values without a mark were called inactive.

How the values were obtained:
Test in all cases: log2 fold change, soluble protein after heating vs DMSO (PISA); higher = thermal stabilisation; K562 cells, 10 uM, 30 min; active = over 0.2 and 3.5 SD of the protein, either way, in both replicates (recomputed)
[1] = compound: CN1CCN(CCOc2cc(OC3CCOCC3)c3c(Nc4c(Cl)ccc5c4OCO5)ncnc3c2)CC1 [saracatinib]
In short: (§1)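 K562 cells at 2×10^6 cells/mL were treated with 10 μM compound for 30 min. Aliquots were heated for 3 min across 48°C-58°C, pooled, and extracted in PBS with 0.5% NP-40 at 4°C; soluble protein was the supernatant after 21,000xg for 90 min. Soluble protein was quantified by TMTpro 16plex LC-MS/MS with channel sums equalised, and reported as log2 fold change in thermal stability against DMSO controls, with values from duplicates.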

[2] = compound: CN1CCN(c2nc(C3=C(c4c[nH]c5ccccc45)C(=O)NC3=O)c3ccccc3n2)CC1 [sotrastaurin]
In short: as §1

[3] = compound: CN1CC[C@H](c2c(O)cc(O)c3c(=O)cc(-c4ccccc4Cl)oc23)[C@H](O)C1 [alvocidib]
In short: as §1

[4] = compound: CN1CCc2c(c3ccccc3n2Cc2ccc(C(=O)NO)cc2)C1 [Tubastatin A]
In short: as §1

[5] = compound: CNC(=O)C1=CC=CC=C1NC2=NC(=NC=C2Cl)NC3=C(C=C(C=C3)N4CCOCC4)OC
In short: as §1

[6] = compound: CNC(=O)c1ccc(Nc2ncc(C(F)(F)F)c(NCc3nccnc3N(C)S(C)(=O)=O)n2)cc1 [defactinib]
In short: as §1

[7] = compound: CNCc1ccc(-c2[nH]c3cc(F)cc4c3c2CCNC4=O)cc1 [rucaparib]
In short: as §1

[8] = compound: CNc1nc(-c2ccc3c(N)n[nH]c3c2)cc(N2C[C@@H](C(=O)NC3CCCCC3)CC[C@H]2C)n1
In short: as §1

[9] = compound: COC(=O)N[C@@H](C)CNc1nccc(-c2cn(C(C)C)nc2-c2cc(Cl)cc(NS(C)(=O)=O)c2F)n1 [encorafenib]
In short: as §1

[10] = compound: COC(=O)[C@H](CCSC)NC(=O)C1=C(C=C(C=C1)NC[C@H](CS)N)C2=CC=CC=C2
In short: as §1

Chain of UniProt P48509 (P48509 whole entry, looked up): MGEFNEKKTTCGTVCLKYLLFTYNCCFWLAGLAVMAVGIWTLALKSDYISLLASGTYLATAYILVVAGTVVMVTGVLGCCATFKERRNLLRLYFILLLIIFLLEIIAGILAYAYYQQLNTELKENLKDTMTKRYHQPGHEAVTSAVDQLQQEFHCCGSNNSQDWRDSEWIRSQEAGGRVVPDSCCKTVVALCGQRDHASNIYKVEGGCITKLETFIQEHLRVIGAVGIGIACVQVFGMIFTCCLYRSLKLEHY
Chain of UniProt Q5RI15 (Q5RI15 whole entry, looked up): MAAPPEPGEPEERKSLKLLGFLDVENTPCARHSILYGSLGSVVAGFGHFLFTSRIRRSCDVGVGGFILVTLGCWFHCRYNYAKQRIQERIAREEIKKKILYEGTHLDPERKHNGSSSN
Chain of UniProt Q16630 (Q16630 whole entry, looked up): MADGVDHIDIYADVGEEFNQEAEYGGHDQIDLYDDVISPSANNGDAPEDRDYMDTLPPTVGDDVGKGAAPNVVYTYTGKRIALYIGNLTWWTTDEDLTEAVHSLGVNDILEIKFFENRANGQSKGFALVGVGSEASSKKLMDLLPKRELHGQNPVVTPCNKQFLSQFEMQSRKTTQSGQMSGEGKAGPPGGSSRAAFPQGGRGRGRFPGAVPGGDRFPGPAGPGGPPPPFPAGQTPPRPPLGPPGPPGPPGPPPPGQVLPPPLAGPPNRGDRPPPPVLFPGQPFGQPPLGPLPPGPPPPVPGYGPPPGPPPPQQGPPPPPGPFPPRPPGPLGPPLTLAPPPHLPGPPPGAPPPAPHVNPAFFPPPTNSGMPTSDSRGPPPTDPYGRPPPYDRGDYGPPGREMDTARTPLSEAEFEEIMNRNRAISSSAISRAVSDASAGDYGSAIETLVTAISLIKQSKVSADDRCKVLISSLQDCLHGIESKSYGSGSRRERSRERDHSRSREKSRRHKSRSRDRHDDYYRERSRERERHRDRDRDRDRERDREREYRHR
Chain of UniProt Q9UIV1 (Q9UIV1 whole entry, looked up): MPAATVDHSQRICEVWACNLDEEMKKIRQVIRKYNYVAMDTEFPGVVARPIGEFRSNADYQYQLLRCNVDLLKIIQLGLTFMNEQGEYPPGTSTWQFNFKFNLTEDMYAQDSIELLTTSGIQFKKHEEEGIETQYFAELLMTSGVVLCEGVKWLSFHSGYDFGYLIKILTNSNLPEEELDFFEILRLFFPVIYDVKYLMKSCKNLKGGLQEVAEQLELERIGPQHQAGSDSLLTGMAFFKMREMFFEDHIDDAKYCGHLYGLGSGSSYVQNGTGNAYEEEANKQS
Chain of UniProt P00915 (P00915 whole entry, looked up): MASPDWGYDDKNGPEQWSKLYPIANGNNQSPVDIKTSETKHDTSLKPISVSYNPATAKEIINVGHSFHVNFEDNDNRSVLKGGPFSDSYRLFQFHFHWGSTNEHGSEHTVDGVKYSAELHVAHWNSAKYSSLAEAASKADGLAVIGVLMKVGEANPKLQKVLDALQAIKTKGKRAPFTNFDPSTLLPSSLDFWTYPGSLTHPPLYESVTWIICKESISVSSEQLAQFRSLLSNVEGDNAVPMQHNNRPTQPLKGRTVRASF
Chain of UniProt P19784 (P19784 whole entry, looked up): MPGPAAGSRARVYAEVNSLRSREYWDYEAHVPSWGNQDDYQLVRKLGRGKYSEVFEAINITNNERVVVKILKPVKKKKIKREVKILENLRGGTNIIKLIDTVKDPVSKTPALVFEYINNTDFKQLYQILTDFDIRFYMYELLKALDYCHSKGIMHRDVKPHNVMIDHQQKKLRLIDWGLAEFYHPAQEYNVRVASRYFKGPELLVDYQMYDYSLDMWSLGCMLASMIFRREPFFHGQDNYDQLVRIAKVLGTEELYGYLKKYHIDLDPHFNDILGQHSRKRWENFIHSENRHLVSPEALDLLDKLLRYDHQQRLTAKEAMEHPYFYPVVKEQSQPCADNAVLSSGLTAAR
Chain of UniProt P41208 (P41208 whole entry, looked up): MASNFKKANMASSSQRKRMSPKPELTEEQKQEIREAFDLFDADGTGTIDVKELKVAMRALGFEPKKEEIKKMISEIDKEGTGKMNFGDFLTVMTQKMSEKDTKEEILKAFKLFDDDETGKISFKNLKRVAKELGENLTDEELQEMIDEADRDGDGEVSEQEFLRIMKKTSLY
Chain of UniProt P10606 (P10606 whole entry, looked up): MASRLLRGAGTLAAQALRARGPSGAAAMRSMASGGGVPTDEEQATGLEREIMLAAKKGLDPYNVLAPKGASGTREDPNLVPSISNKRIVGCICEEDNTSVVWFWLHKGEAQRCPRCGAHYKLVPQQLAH
Chain of UniProt Q96SZ6 (Q96SZ6 whole entry, looked up): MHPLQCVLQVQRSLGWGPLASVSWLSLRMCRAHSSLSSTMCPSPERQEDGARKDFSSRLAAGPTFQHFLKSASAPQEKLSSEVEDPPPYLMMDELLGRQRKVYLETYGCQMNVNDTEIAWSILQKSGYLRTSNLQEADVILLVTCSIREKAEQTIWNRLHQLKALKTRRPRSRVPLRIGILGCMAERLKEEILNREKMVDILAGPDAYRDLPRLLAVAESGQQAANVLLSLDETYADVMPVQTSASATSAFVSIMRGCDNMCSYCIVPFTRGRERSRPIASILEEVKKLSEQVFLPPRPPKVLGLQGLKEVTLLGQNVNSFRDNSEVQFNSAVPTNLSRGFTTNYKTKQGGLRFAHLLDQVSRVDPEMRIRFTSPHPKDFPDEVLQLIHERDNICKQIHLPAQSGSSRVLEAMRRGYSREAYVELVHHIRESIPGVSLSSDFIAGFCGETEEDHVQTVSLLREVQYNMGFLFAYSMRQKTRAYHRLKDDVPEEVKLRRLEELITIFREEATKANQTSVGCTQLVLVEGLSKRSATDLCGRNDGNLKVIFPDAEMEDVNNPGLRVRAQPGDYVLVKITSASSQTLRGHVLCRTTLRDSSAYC
Chain of UniProt Q5VT25 (Q5VT25 whole entry, looked up): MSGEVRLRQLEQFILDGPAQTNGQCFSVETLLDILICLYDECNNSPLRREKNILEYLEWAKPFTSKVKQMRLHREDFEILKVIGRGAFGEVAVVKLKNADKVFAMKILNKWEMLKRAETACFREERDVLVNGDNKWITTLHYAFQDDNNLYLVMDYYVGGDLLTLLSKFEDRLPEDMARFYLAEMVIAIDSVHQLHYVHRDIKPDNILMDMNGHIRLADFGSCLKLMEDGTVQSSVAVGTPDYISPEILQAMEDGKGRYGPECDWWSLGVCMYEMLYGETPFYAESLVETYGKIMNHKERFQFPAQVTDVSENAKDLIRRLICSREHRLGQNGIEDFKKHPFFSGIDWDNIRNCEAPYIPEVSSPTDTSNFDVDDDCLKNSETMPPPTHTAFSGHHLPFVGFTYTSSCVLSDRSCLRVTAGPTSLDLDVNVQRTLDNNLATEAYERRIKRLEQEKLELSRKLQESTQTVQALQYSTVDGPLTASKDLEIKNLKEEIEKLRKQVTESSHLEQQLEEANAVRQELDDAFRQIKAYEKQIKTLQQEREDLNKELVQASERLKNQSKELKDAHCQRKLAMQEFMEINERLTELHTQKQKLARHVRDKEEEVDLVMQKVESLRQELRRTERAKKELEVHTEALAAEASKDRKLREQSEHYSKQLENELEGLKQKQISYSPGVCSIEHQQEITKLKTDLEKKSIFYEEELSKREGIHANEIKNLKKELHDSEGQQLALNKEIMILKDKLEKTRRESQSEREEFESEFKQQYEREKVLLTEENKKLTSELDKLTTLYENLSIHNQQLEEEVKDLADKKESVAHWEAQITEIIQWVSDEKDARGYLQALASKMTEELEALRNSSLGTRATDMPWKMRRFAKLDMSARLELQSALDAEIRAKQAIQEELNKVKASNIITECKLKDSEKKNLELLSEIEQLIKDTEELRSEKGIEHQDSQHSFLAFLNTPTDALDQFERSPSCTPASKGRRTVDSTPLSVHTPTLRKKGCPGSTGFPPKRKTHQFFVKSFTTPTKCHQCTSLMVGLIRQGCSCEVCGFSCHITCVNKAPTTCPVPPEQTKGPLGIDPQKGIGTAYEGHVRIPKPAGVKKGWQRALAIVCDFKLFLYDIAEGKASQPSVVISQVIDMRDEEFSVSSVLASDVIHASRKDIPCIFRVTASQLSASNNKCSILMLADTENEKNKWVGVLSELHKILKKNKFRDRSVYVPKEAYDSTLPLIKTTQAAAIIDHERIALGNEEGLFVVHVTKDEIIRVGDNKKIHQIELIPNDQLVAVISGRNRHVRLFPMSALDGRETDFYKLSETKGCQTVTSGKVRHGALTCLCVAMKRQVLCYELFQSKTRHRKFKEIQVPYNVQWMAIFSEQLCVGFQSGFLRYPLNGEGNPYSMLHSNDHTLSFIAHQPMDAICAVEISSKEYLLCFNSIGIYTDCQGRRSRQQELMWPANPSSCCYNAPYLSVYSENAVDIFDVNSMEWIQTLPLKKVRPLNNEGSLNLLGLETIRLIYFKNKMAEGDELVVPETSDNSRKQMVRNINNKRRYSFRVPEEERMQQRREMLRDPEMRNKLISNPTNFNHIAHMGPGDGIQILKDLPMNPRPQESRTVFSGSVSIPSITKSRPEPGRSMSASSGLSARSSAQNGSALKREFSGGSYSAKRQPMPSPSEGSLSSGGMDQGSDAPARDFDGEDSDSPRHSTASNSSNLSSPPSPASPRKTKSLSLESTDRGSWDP
Chain of UniProt P21964 (P21964 whole entry, looked up): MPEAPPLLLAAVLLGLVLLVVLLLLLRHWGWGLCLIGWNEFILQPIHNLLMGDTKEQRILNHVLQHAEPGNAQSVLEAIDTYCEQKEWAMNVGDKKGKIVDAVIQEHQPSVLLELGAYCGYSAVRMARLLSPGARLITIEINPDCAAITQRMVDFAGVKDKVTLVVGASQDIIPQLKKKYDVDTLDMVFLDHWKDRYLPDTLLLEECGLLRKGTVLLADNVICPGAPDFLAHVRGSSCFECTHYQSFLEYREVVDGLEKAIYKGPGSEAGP
Chain of UniProt Q99807 (Q99807 whole entry, looked up): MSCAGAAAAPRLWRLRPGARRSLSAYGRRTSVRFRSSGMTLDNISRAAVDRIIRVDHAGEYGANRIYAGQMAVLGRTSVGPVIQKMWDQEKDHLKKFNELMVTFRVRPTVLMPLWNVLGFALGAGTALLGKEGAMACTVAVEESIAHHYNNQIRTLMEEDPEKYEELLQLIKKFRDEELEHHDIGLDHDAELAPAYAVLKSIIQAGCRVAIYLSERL

| Target | log2 fold change [1] | log2 fold change [2] | log2 fold change [3] | log2 fold change [4] | log2 fold change [5] | log2 fold change [6] | log2 fold change [7] | log2 fold change [8] | log2 fold change [9] | log2 fold change [10] |
| --- | --- | --- | --- | --- | --- | --- | --- | --- | --- | --- |
| CASP2 (UniProt P42575) | -0.1 | -0.048 | -0.084 | 0.082 | 0.037 | -0.08 | -0.006 | 0.053 | 0.133 | -0.005 |
| CPSF1 (UniProt Q10570) | 0.024 | -0.01 | 0.045 | -0.02 | -0.05 | 0.038 | 0.018 | -0.061 | -0.048 | -0.032 |
| CDK1 (UniProt P06493) | 0.007 | -0.045 | -0.063 | 0.018 | -0.043 | -0.118 | 0.013 | 0.01 | -0.01 | 0.003 |
| CIR1 (UniProt Q86X95) | -0.02 | -0.039 | 0.256 | 0.078 | -0.061 | 0.418 | 0.102 | 0.057 | 0.04 | 0.207 |
| CDC42BPA isoform 6 (UniProt Q5VT25) | -0.093 | -0.47 (active) | -0.688 (active) | 0.022 | -0.037 | -0.183 | 0.088 | -0.031 | 0.06 | -0.064 |
| COX5B (UniProt P10606) | -0.076 | 0.113 | -0.018 | 0.052 | 0 | -0.046 | -0.01 | 0.024 | -0.033 | 0.006 |
| CHD3 isoform 3 (UniProt Q12873) | -0.067 | -0.312 | -0.12 | 0.096 | -0.029 | -0.253 | 0.134 | -0.024 | 0.136 | -0.087 |
| CDC123 (UniProt O75794) | -0.039 | 0.073 | -0.033 | 0.075 | -0.043 | 0.008 | -0.017 | -0.041 | 0.052 | -0.032 |
| CNOT7 (UniProt Q9UIV1) | 0.008 | -0.044 | -0.091 | 0.004 | -0.035 | 0.018 | 0.051 | 0.104 | 0.113 | -0.109 |
| COASY isoform 2 (UniProt Q13057) | 0.003 | -0.001 | -0.12 | -0.001 | 0.035 | -0.065 | 0.011 | -0.03 | 0.034 | -0.029 |
| CNOT1 (UniProt A5YKK6) | -0.025 | -0.087 | -0.051 | -0.003 | 0.03 | -0.057 | 0.077 | 0.024 | 0.074 | -0.031 |
| CDK5RAP1 (UniProt Q96SZ6) | 0.192 | 0.072 | -0.077 | -0.238 (active) | 0.044 | 0.022 | 0.035 | 0.057 | 0.053 | -0.048 |
| CDC42BPB (UniProt Q9Y5S2) | -0.089 | -0.152 | 0.009 | 0.055 | 0.021 | -0.119 | 0.146 | -0.046 | -0.029 | -0.032 |
| CLASP2 isoform 3 (UniProt O75122) | -0.073 | -0.232 | -0.132 | 0.016 | -0.041 | -0.1 | 0.015 | 0.035 | 0.084 | -0.043 |
| COMT (UniProt P21964) | -0.046 | 0.109 | 0.004 | 0.4 (active) | 0.008 | -0.006 | -0.018 | 0.029 | -0.039 | -0.09 |
| CLPX (UniProt O76031) | 0.014 | 0.014 | 0.039 | 0.025 | -0.016 | -0.027 | 0.034 | -0.038 | -0.013 | -0.01 |
| COX20 isoform 2 (UniProt Q5RI15) | 0.005 | 0.008 | -0.025 | -0.062 | -0.028 | -0.017 | 0.044 | -0.025 | -0.108 | 0.009 |
| CDC37L1 (UniProt Q7L3B6) | -0.003 | 0.021 | -0.093 | -0.308 (active) | 0.002 | 0.059 | -0.058 | -0.013 | 0.005 | 0.018 |
| CD151 (UniProt P48509) | 0.045 | 0.116 | -0.049 | -0.012 | 0.092 | -0.065 | -0.097 | 0.03 | 0.031 | 0.001 |
| CLPTM1L (UniProt Q96KA5) | 0.11 | -0.013 | 0.008 | -0.008 | -0.057 | -0.042 | -0.011 | -0.099 | 0.021 | 0.043 |
| CASTOR2 (UniProt A6NHX0) | 0.042 | 0.039 | 0.027 | 0.036 | -0.082 | -0.092 | -0.048 | 0.032 | 0.04 | 0 |
| CDC42EP1 (UniProt Q00587) | -0.017 | 0.025 | -0.146 | 0.001 | -0.303 | -0.144 | -0.002 | 0.016 | -0.017 | 0.007 |
| CLSPN (UniProt Q9HAW4) | 0.076 | 0.002 | -0.102 | 0.039 | 0.053 | -0.183 | -0.11 | -0.102 | 0.031 | 0.047 |
| CSNK2A2 (UniProt P19784) | 0.029 | 0.024 | -0.041 | -0.042 | 0.214 | -0.067 | -0.123 | -0.017 | -0.039 | -0.052 |
| CA1 (UniProt P00915) | 0.014 | -0.001 | -0.095 | -0.013 | 0.009 | -0.057 | -0.036 | -0.016 | -0.002 | 0.004 |
| C19orf53 (UniProt Q9UNZ5) | -0.069 | -0.03 | 0.33 | 0.129 | 0.155 | 0.296 | 0.257 | 0.053 | 0.136 | 0.036 |
| CPSF6 isoform 2 (UniProt Q16630) | -0.014 | 0.031 | -0.128 | 0.015 | -0.217 | -0.009 | 0.016 | 0.008 | -0.043 | 0.007 |
| CETN2 (UniProt P41208) | 0.095 | 0.077 | -0.013 | -0.128 | -0.03 | -0.054 | 0.031 | 0.058 | -0.079 | 0.06 |
| COQ7 (UniProt Q99807) | 0.024 | 0.055 | 0.009 | -0.009 | 0.043 | 0.03 | -0.062 | -0.028 | -0.058 | 0.059 |
| COPS3 (UniProt Q9UNS2) | -0.016 | 0.02 | -0.019 | -0.025 | -0.021 | -0.023 | -0.037 | -0.013 | -0.003 | 0.033 |
